Broadly, the AC50 is the concentration at which the activity in the assay is half-maximal.

For 3 molecules, outcome and AC50 results are on record in PubChem BioAssay (EPA / NIEHS).

Calls of active or inactive are those of the source. The calls were made as follows: active = hit-call score of the fitted dose curve at least 0.9, where 1 is the maximum; inactive = score below 0.9.

Experiment [1] in a line: ATG_M_32_CIS: Attagene CIS-FACTORIAL HepG2 Assay for M32 Transcription Factor (Internal Marker) (AID 2282949).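 Also: background control marker of the multiplexed CIS panel rather than a real target.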 Particulars: HepG2 Attagene cis-factorial M32 reporter, mRNA; actives raise or lower the signal. The method in brief:
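Following 24 h chemical exposure of HepG2 cells transiently expressing cis-promoter reporter constructs, reporter transcript levels were determined by RT-PCR with fluorescent labelling and capillary electrophoresis, then fitted bidirectionally against DMSO.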

Experiment [2] in a line: ATG_M_06_CIS: Attagene CIS-FACTORIAL HepG2 Assay for M06 Transcription Factor (Internal Marker) (AID 2282950). Particulars: HepG2 Attagene CIS-FACTORIAL M06 internal marker reporter; actives raise or lower the signal. The essentials:
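Cells (HepG2, transiently carrying cis-driven reporter units) receive chemical for 24 h before RNA isolation. Reporter cDNA is PCR-amplified, FAM-labelled by primer extension, HpaI-digested and sized on a capillary analyser.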

Experiment [3] addresses Hypoxia-inducible factor 1-alpha (Homo sapiens) (UniProt Q16665). As to the kind of experiment: ATG_HIF1a_CIS: Attagene CIS-FACTORIAL HepG2 Assay for human Hypoxia Inducible Factor 1 (HIF1A) (AID 2282951). Particulars: HepG2 Attagene cis-factorial HIF1a reporter transcription; actives raise or lower the signal. The method in brief:
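Fluorescence intensity of capillary-separated, 6-FAM-labelled reporter amplicons gives mRNA induction in HepG2 cells carrying transfected cis-promoter reporter units; cells exposed 24 h, responses fitted up or down from DMSO.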

The target in experiment [4] is Hepatocyte nuclear factor 6 (Homo sapiens) (UniProt Q9UBC0). As to the kind of experiment: ATG_HNF6_CIS: Attagene CIS-FACTORIAL HepG2 Assay for human Hepatocyte Nuclear Factor 6 (HNF6) (AID 2282952). Particulars: HepG2 Attagene cis-factorial HNF6 reporter transcription; actives raise or lower the signal. The method in brief: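 HepG2 cells transiently transfected with cis-element-driven multiple reporter transcription units, dosed 24 h; reporter mRNA quantified by RT-PCR, FAM primer extension, HpaI digestion and capillary electrophoresis; bidirectional fit versus DMSO baseline.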

Experiment [5] addresses Heat shock factor protein 1 (Homo sapiens) (UniProt Q00613). Put plainly: ATG_HSE_CIS: Attagene CIS-FACTORIAL HepG2 Assay for human Heat Shock Transcription Factor 1 (HSE) (AID 2282953). Particulars: HepG2 HSE cis-reporter, Attagene RNA transcription; actives raise or lower the signal. The method in brief:
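Liver-derived HepG2 cells carry transiently introduced multiple reporter units governed by cis promoters. Reporter RNA measured 24 h post-dose through reverse transcription, PCR amplification, fluorescent labelling and capillary electrophoresis, normalised to DMSO.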

Experiment [6] can be described thus: ATG_MRE_CIS: Attagene CIS-FACTORIAL HepG2 Assay for human Metal Responsive Element (MRE) (AID 2282954). The following applies: HepG2 MRE cis-reporter transcription, Attagene multiplex; actives raise or lower the signal. The method in brief:
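HepG2 cells transiently transfected with multiple cis-element reporter units measure endogenous MTF1-driven transcription. After 24 h compound exposure, reporter mRNA is quantified by RT-PCR with 6-FAM labelling, HpaI digestion and capillary electrophoresis; bidirectional fits versus DMSO.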

The nature of experiment [7]: ATG_PBREM_CIS: Attagene CIS-FACTORIAL HepG2 Assay for human Phenobarbital-responsive Enhancer Module (PBREM) (AID 2282955). Particulars: HepG2 PBREM cis-reporter, Attagene multiplexed transcription; actives raise or lower the signal. The method in brief: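 Cells were transfected with cis-element reporter units and treated for 24 h, after which RNA was extracted and reporter transcripts measured by RT-PCR and capillary electrophoresis.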

Experiment [8] deals with Paired box protein Pax-6 (Homo sapiens) (UniProt P26367). As to the kind of experiment: ATG_Pax6_CIS: Attagene CIS-FACTORIAL HepG2 Assay for human Paired Box 6 (PAX6) (AID 2282956). The following applies: HepG2 CIS-FACTORIAL PAX6 reporter transcription, RNA readout; actives raise or lower the signal. The method in brief: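 Multiplexed cis-reporter HepG2 system; 24 h treatment; reporter mRNA read by RT-PCR/CE fluorescence; bidirectional fit vs DMSO.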

The nature of experiment [9]: ATG_PXRE_CIS: Attagene CIS-FACTORIAL HepG2 Assay for human Pregnane X Receptor Element (PXRE) (AID 2282957). The following applies: HepG2 Attagene CIS-FACTORIAL PXRE reporter, mRNA; actives raise or lower the signal. The method in brief:
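HepG2 cells transiently transfected with cis-regulated multiple reporter transcription units; endogenous factor activity measured as reporter mRNA 24 h after dosing. RT-PCR, fluorescent primer extension, HpaI digestion, capillary electrophoresis; bidirectional fit versus DMSO baseline.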

Experiment [10] in a line: ATG_PPRE_CIS: Attagene CIS-FACTORIAL HepG2 Assay for human Peroxisome Proliferator-activated Response Element (PPRE) (AID 2282958). Particulars: HepG2 PPRE cis-element reporter, Attagene transcription factor profiling; actives raise or lower the signal. The essentials:
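In this cell-based multiplex, a PPRE cis element drives a reporter sequence in transiently transfected HepG2 cells. Following 24 h treatment, labeled cDNA amplicons are sized and quantified by capillary electrophoresis, with DMSO defining baseline.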

Experiment [11] in a line: ATG_RORE_CIS: Attagene CIS-FACTORIAL HepG2 Assay for human RAR-related Orphan Receptor Element (RORE) (AID 2282959). The following applies: HepG2 Attagene cis-factorial RORE reporter, mRNA; actives raise or lower the signal. The method in brief:
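Endogenous factor activity at a cis response element is read as reporter transcript levels in HepG2 cells, 24 h post-dose. Transcripts are quantified by RT-PCR with capillary electrophoresis, and data fitted in both directions against DMSO.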

The nature of experiment [12]: ATG_Sox_CIS: Attagene CIS-FACTORIAL HepG2 Assay for human SRY-box transcription factor (SOX) (AID 2282960). Particulars: HepG2 Attagene cis-factorial SOX reporter, mRNA; actives raise or lower the signal. The essentials: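 Measures mRNA induction of a SOX1-associated reporter in HepG2 after 24 h dosing. Fluorescently labelled RT-PCR fragments are separated by capillary electrophoresis, and gain or loss relative to DMSO control is fitted.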

Experiment [13] deals with Transcription factor Sp1 (Homo sapiens) (UniProt P08047). As to the kind of experiment: ATG_Sp1_CIS: Attagene CIS-FACTORIAL HepG2 Assay for human Specificity Protein 1 (Sp1) (AID 2282961). The following applies: HepG2 Sp1 cis-reporter transcription, actives raise or lower the signal. The essentials: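 Cells: HepG2, transiently transfected with cis-regulated multiplexed reporters. Exposure: 24 h. Detection: reporter transcripts amplified, fluorescently labeled, restriction-digested and sized by capillary electrophoresis. Analysis: bidirectional fit relative to DMSO.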

The target of experiment [14] is Signal transducer and activator of transcription 3 (Homo sapiens) (UniProt P40763). Put plainly: ATG_STAT3_CIS: Attagene CIS-FACTORIAL HepG2 Assay for human Signal Transducer and Activator of Transcription 3 (STAT3) (AID 2282963). Particulars: HepG2, Attagene cis-factorial STAT3 reporter transcription; actives raise or lower the signal. The essentials: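 HepG2 cells transiently transfected with cis-element-driven multiple reporter transcription units; after 24 h chemical exposure, reporter mRNA measured by RT-PCR, 6-FAM primer-extension labelling, HpaI digestion and capillary electrophoresis. Bidirectional fitting versus DMSO baseline.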

The nature of experiment [15]: ATG_TA_CIS: Attagene CIS-FACTORIAL HepG2 Assay for human TA Basal Promoter (AID 2282964). Particulars: HepG2 Attagene CIS-factorial TA basal promoter reporter; actives raise or lower the signal. The method in brief: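 Background internal-marker endpoint from a 52-component HepG2 cis-reporter panel. Cells treated 24 h; reporter transcripts quantified via RT-PCR and CE fluorescence against DMSO baseline.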

Experiment [16] in a line: ATG_TCF_b_cat_CIS: Attagene CIS-FACTORIAL HepG2 Assay for human T-Cell-Factor with beta-catenin (TCF/b-cat) (AID 2282965). The following applies: HepG2 TCF/beta-catenin cis-reporter transcription, actives raise or lower the signal. The method in brief:
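HepG2 cells transiently transfected with multiple cis-promoter-regulated reporter transcription units, so endogenous transcription factor activity is measured. Reporter mRNA read 24 hours after dosing by RT-PCR, fluorescent labelling and capillary electrophoresis; bidirectional fitting against DMSO.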

Experiment [17] is described as follows: ATG_TAL_CIS: Attagene CIS-FACTORIAL HepG2 Assay for human TAL Basal Promoter (AID 2282966).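 Also: background control endpoint measuring basal TAL promoter reporter mRNA not a specific factor.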 The following applies: HepG2 Attagene cis-factorial TAL promoter reporter; actives raise or lower the signal. The essentials: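 HepG2 cells were transiently transfected with promoter-driven multiplexed reporter units and dosed for 24 h. Reporter mRNA was measured by RT-PCR with capillary electrophoresis fluorescence; bidirectional fits used DMSO as baseline, serving as a background control.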

Experiment [18] in a line: ATG_TGFb_CIS: Attagene CIS-FACTORIAL HepG2 Assay for human Transforming Growth Factor (TGF) (AID 2282967). The following applies: HepG2 Attagene CIS TGFb reporter, mRNA transcription; actives raise or lower the signal. The essentials: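 Liver HepG2 line, cis-factorial reporter panel, 24 h dosing. Quantitation: RT-PCR products labeled with 6-FAM, cut with HpaI, resolved by capillary electrophoresis; DMSO-referenced bidirectional analysis.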

Experiment [19] is described as follows: ATG_VDRE_CIS: Attagene CIS-FACTORIAL HepG2 Assay for human Vitamin D Receptor Element (VDRE) (AID 2282968). Particulars: HepG2 VDRE cis-reporter transcription, actives raise or lower the signal. The method in brief:
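HepG2 cells transiently transfected with cis-element reporter units, dosed 24 h; reporter mRNA measured by RT-PCR, 6-FAM labeling, HpaI digestion and capillary electrophoresis. Activity fitted bidirectionally against DMSO baseline.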

Experiment [20] is described as follows: ATG_SREBP_CIS: Attagene CIS-FACTORIAL HepG2 Assay for human Sterol Regulatory Element Binding (SREBP) (AID 2282962). Particulars: HepG2 Attagene cis-factorial SREBP reporter, mRNA; actives raise or lower the signal. The essentials: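 mRNA induction of transfected cis-promoter reporters in HepG2 cells, 24 h post-dose. Detection: RT-PCR with 6-FAM-labelled products, HpaI digest, capillary electrophoresis. DMSO served as negative control and baseline.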

Sequence of Hepatocyte nuclear factor 6 (Homo sapiens) (Q9UBC0 whole entry, looked up): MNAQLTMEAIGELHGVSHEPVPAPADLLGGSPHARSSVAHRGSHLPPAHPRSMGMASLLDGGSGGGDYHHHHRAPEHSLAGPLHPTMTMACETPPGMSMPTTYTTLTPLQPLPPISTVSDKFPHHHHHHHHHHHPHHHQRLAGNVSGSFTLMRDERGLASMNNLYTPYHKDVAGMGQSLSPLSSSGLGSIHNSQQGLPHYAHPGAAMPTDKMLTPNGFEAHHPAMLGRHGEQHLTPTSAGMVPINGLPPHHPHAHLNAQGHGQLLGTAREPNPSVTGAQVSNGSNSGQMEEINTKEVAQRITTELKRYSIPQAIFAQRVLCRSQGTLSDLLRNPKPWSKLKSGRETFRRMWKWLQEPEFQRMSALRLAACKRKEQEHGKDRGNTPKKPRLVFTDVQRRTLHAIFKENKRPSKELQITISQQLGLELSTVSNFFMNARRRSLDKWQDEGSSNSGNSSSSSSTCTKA
Sequence of Signal transducer and activator of transcription 3 (Homo sapiens) (P40763 whole entry, looked up): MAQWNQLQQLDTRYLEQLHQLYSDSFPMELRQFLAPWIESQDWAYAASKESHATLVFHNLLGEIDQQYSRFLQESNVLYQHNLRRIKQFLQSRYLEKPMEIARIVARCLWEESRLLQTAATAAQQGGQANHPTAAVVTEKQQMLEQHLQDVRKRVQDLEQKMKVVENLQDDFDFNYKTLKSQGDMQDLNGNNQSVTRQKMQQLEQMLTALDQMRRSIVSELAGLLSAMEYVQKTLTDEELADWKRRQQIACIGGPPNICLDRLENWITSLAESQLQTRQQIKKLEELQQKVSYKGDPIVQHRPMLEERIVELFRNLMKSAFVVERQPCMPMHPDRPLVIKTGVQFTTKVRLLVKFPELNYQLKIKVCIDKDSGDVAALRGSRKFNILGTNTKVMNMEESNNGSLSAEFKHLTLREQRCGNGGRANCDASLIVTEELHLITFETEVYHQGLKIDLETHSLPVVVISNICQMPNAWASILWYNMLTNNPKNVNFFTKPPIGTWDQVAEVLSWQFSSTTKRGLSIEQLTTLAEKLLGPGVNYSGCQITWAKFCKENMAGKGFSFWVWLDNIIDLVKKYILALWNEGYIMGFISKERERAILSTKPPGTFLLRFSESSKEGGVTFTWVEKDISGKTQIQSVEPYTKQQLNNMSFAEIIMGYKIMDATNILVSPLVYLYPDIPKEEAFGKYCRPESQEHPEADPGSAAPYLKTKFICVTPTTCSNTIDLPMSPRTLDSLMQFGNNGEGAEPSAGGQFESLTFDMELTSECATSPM
Sequence of Heat shock factor protein 1 (Homo sapiens) (Q00613 whole entry, looked up): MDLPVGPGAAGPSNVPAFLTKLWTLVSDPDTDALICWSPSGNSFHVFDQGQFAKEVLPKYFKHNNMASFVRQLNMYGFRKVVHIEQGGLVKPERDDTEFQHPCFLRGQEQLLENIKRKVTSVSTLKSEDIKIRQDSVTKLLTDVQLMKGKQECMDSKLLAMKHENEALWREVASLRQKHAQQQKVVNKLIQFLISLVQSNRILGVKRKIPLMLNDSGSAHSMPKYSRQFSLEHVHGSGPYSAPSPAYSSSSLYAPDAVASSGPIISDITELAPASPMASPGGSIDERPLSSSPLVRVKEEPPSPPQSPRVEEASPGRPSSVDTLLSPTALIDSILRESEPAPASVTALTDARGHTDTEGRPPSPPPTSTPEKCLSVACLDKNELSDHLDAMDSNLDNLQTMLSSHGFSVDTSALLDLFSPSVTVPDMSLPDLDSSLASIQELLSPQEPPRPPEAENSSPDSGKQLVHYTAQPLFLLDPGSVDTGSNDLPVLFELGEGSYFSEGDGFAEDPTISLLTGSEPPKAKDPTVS
Sequence of Paired box protein Pax-6 (Homo sapiens) (P26367 whole entry, looked up): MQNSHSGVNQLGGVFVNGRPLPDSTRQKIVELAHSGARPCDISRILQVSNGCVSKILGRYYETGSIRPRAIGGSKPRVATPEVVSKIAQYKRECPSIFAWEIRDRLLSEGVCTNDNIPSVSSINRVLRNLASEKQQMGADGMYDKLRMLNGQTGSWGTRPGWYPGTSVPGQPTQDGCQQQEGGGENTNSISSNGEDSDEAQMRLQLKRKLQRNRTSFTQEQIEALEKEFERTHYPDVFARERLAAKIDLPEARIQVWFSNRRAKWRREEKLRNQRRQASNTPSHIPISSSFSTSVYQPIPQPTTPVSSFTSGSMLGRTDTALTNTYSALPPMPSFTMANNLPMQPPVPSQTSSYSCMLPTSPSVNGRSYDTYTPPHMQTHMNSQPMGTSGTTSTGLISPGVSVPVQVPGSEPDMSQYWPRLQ
Sequence of Transcription factor Sp1 (Homo sapiens) (P08047 whole entry, looked up): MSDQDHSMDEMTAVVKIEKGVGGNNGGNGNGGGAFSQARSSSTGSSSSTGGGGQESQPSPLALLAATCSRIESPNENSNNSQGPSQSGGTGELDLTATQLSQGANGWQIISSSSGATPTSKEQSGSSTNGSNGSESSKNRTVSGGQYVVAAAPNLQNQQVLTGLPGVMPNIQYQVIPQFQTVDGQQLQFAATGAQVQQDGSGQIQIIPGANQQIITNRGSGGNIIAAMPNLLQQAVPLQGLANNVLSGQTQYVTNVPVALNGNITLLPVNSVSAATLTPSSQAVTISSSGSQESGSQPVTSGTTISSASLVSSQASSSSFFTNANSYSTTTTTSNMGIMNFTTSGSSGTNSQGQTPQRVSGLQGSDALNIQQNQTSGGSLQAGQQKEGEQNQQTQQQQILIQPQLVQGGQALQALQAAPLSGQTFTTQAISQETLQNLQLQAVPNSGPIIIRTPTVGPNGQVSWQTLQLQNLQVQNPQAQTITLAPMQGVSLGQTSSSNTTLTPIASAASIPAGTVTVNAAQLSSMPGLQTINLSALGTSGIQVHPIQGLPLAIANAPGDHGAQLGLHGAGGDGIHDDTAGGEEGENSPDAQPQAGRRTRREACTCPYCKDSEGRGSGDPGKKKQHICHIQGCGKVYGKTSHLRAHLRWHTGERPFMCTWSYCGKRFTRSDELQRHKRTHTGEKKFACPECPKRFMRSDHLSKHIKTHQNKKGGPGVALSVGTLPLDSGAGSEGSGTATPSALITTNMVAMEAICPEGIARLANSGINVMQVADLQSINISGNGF
Sequence of Hypoxia-inducible factor 1-alpha (Homo sapiens) (Q16665 whole entry, looked up): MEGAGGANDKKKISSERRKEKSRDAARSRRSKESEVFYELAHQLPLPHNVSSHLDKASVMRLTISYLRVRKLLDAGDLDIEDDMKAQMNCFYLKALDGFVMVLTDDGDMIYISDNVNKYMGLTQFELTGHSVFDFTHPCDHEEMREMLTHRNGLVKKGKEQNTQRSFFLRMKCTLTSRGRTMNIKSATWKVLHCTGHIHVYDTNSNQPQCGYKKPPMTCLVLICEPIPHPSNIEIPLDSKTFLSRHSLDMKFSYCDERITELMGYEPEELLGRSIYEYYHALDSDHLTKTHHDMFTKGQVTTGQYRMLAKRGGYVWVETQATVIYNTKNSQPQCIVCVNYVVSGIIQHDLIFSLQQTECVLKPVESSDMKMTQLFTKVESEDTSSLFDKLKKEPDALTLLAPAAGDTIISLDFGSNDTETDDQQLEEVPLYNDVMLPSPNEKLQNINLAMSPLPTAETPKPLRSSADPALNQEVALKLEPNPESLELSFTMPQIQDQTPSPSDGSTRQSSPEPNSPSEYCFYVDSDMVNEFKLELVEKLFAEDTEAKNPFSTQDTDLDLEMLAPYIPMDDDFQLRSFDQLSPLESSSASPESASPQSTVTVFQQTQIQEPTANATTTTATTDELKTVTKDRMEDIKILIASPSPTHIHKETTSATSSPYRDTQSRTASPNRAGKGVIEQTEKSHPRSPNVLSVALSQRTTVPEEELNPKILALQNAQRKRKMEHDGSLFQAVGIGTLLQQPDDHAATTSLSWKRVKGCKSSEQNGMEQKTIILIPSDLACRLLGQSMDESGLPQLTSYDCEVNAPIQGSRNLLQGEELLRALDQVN

Turning to `N#CCCC(Br)(C#N)CBr` (stereo not given), the outcome in [1], in experiment [2], in experiment [3], in experiment [7], in [10] and in experiment [11] was inactive. The molecule was called inactive in experiment [14], in experiment [15], in [17] and in experiment [18]. The AC50 in experiment [4] was 33.4 µM (active); in experiment [5], 62.9 µM (active); in experiment [6], 49.5 µM (active); in [8], 46.3 µM (active); in experiment [9] it was 33.4 µM (active); in experiment [12] it was 49.4 µM (active). The results for the AC50 in [13], in experiment [16] and in experiment [19] were 49.2 µM (active), 51 µM (active) and 43.9 µM (active), respectively.
Consider `CCOP(=S)(OCC)SCS(=O)(=O)C(C)(C)C`, for which the outcome in experiment [1], in experiment [2], in experiment [3], in experiment [4], in experiment [5] and in [6] was inactive. For the same molecule, the outcome in experiment [7], in [8], in [10], in experiment [11], in experiment [12] and in [13] was inactive. The molecule was classed as inactive in experiment [14], in experiment [15], in experiment [17], in [18] and in experiment [19]. In addition, the AC50 in [9] is 4.12 µM (active).
For `CN(C)[C@@H]1C(=O)C(C(N)=O)=C(O)[C@@]2(O)C(=O)C3=C(O)c4c(O)ccc(Cl)c4[C@@](C)(O)[C@H]3C[C@@H]12`, the result in [1], in experiment [2], in [3], in experiment [4], in experiment [5] and in experiment [6] was inactive. For the same molecule, the result in [7], in [8], in experiment [9], in [11], in experiment [13] and in experiment [20] was inactive. Also, the result in experiment [14], in experiment [15], in experiment [16], in experiment [17], in [18] and in experiment [19] was inactive.
